Experiment in all cases: NCI-60 one-dose screen, 48 h (100 = growth as untreated, 0 = no growth, -100 = all killed)
Conditions in all cases: 10 µM unless noted

Experiment [1] deals with DU-145 prostate.
Experiment [2] relates to K-562 leukemia.
Experiment [3] has as its system MALME-3M melanoma.
Experiment [4] has as its system MDA-MB-231 breast.
For experiment [5], the system named is RXF 393 renal.
Experiment [6] relates to SF-268 CNS.
In experiment [7] the test system is SF-295 CNS.
Experiment [8] concerns SF-539 CNS.
Experiment [9] has as its system UACC-257 melanoma.
The test system of experiment [10] is M14 melanoma.
For experiment [11], the system named is HCT-15 colon.
Experiment [12] relates to HT29 colon.
Experiment [13] relates to SNB-75 CNS.
In experiment [14] the test system is SNB-19 CNS.
The subject of experiment [15] is U251 CNS.
In experiment [16] the test system is PC-3 prostate.
The subject of experiment [17] is SK-MEL-5 melanoma.
Experiment [18] has as its system UACC-62 melanoma.
Experiment [19] deals with LOX IMVI melanoma.
Experiment [20] relates to SK-MEL-28 melanoma.

The source of these data is PubChem BioAssay (NCI).

Molecules are shown by their SMILES. About 83,000 compounds went through this panel and 20% of them were active in at least one assay; those are over-represented in the sample as a whole.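 Cells were grown in 96-well plates and exposed to the test compound at a single concentration for 48 hours; results are reported as percent growth, with values below 10 considered active.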 A number with no mark means an inactive call. Calls of active or inactive are those of the source.

For the compound `N#Cc1cccc(C2C3=C(COC3=O)N(CCO)c3cc4c(cc32)OCO4)c1` (stereo not given), the growth in experiment [1] is 37.3%; in experiment [2], 9.87% (active); in experiment [3] it was 49.6%; in experiment [4] it was 59.4%; in experiment [5], 41.5%; in experiment [6], 40.3%. Also, the growth was 4.98% (active) in [7]; 8.85% (active) in experiment [8]; 55.3% in [9]; 14.5% in experiment [10]; 26.1% in experiment [11]; 6.62% (active) in experiment [12]. Further, the growth was 13% in [13]; 32.9% in [14]; 21.7% in experiment [15]; 29.4% in experiment [16]; 29.6% in [17]; 43.4% in experiment [18]. Moreover, the growth in experiment [19] was 35.9%; in experiment [20], 55.2%.
Take `Cc1ccc(C(=O)c2ccc(CC(=O)NN3C(=O)c4ccccc4C3=O)n2C)cc1`: the growth was 108% in experiment [1]; 90.9% in experiment [2]; 101% in experiment [3]; 93.9% in [4]; 102% in [5]; 95.8% in [6]. For the same compound, the growth in experiment [7] was 98.6%; in experiment [8], 97.3%; in [9] it was 100%; in experiment [10] it was 104%; in experiment [11], 103%; in experiment [12] it was 106%. Moreover, the growth is 62.9% in [13]; 96.4% in experiment [14]; 95.8% in experiment [15]; 98.9% in experiment [16]; 99.8% in experiment [17]; 94.2% in experiment [18]. For the same compound, the values for the growth in experiment [19] and in experiment [20] were 94.1% and 103%, respectively.
On to `Nc1[nH]n2cc(-c3ccc(F)cc3)nc2c1N=Nc1ccc(S(N)(=O)=O)cc1`, for which the growth in [1] is 70.2%; in experiment [2] it was 90.1%; in experiment [3], 58.4%; in experiment [4] it was 74.8%; in [5], 60.4%; in [6], 76.7%. Besides, the growth was 98.2% in experiment [7]; 72.5% in experiment [8]; 99.6% in experiment [9]; 64.6% in experiment [10]; 60.4% in experiment [11]; 83.6% in experiment [12]. Moreover, the growth is 56.4% in experiment [13]; 86.4% in [14]; 76.4% in [15]; 80.6% in experiment [16]; 76.9% in [17]; 71.4% in experiment [18]. The growth was 64.5% in experiment [19] and 84.8% in experiment [20].
As for `N#CC1CCc2c(c(-c3ccc4nc(N)sc4c3)nc3ccc4[nH]ncc4c23)C1` (stereo not given), the growth in experiment [1] was 35.4%; in experiment [2], 29.8%; in experiment [3], 68.8%; in experiment [4], 54.9%; in [5], 1.38% (active); in experiment [6] it was 63.1%. For the same compound, the growth in experiment [7] is 23.1%; in experiment [8], -0.136% (active); in experiment [9], 88.7%; in experiment [10], 19.8%; in experiment [11] it was 30%; in experiment [12], 15.4%. For the same compound, the growth was 25.2% in experiment [13]; 67.7% in experiment [14]; 46.7% in experiment [15]; 21.8% in [16]; 11.5% in [17]; 36.2% in [18]. The growth in experiment [19] was 34.2%; in experiment [20] it was 54.9%.
With `CCN1C(=O)N(CC)C2C1NN=c1s/c(=C3\C(=O)N(CC(C)C)c4ccccc43)c(=O)n12` (stereo not given), the growth is 10.4% in experiment [1]; 10.5% in [2]; 59.6% in experiment [3]; 12.3% in experiment [4]; 21.9% in experiment [5]; 54.9% in [6]. For the same compound, the growth in experiment [7] is 6.8% (active); in experiment [8], -23.5% (active); in experiment [9] it was 65.5%; in [10], 18.8%; in experiment [11] it was 12.5%; in experiment [12], 2.25% (active). The growth in [13] is 14.9%; in experiment [14] it was 28%; in experiment [15], 12.1%; in [16], 27.7%; in experiment [17], 14.9%; in [18], 27.7%. In addition, the growth is 24.7% in experiment [19] and 51% in experiment [20].
On to `Cc1ccc(-c2nc(-c3cn(C)c4ncccc34)cs2)cc1`, for which the growth is -56.4% [100 µM] (active) in [1]; 10.3% [100 µM] in [2]; -40% [100 µM] (active) in experiment [3]; -14.6% [100 µM] (active) in experiment [4]; -37.8% [100 µM] (active) in [5]; 2.72% [100 µM] (active) in experiment [6]. For the same compound, the growth was -42.2% [100 µM] (active) in [7]; -79% [100 µM] (active) in experiment [8]; -7.24% [100 µM] (active) in experiment [9]; -63.7% [100 µM] (active) in experiment [10]; -18% [100 µM] (active) in experiment [11]; -68.1% [100 µM] (active) in [12]. Moreover, the growth was -40.2% [100 µM] (active) in experiment [13]; -21.1% [100 µM] (active) in experiment [14]; -7.83% [100 µM] (active) in [15]; -20.6% [100 µM] (active) in experiment [16]; -84.9% [100 µM] (active) in [17]; -50.3% [100 µM] (active) in experiment [18]. Moreover, the growth in [19] is -41% [100 µM] (active); in experiment [20], -19.7% [100 µM] (active).
As to `COc1cc(OC)c(C(=O)C(CN(C)C)CN(C)C)cc1OC`, the growth was 87.3% in experiment [1]; -42.3% (active) in experiment [2]; -87.8% (active) in experiment [3]; -59.7% (active) in [4]; -75% (active) in [5]; 99.1% in [6]. Also, the growth in [7] was 101%; in [8], 67.7%; in experiment [9], 8.98% (active); in experiment [10] it was -31.6% (active); in [11] it was -52.4% (active); in experiment [12] it was 2.66% (active). Besides, the growth in [13] was 91.4%; in [14], 102%; in experiment [15], 101%; in [16] it was 94.5%; in experiment [17], 101%; in experiment [18] it was 19.2%. Moreover, the growth in experiment [19] was -68.8% (active); in [20], 21.8%.
